Screening data from PubChem BioAssay.
Compounds with a hit are over-represented: about 5.3% of the library has one in this group of screens.
FMDV inh – blocks foot and mouth disease virus. FMDV antiviral cell-based qHTS. Potency, µM (doses to about 57.9 µM), most hits filed as inhibitors. actives 1.2% (n = 410,000). AID 1159524; calls by dose curve; tested in HEK293T cells; note: read-out not given here; nearly all actives have a fitted effect of over 45% in size
HCV inh – blocks hepatitis C virus. Huh7.5.1 HCVcc-Cre infection, luciferase reporter, 44 h. Potency, µM (doses to about 41.8 µM), usual class: inhibitors. actives 3.4% (n = 340,000); active = well fitted inhibition curve with a large enough effect; inconclusive = small, poorly fitted or top-dose-only effect, or another doubt; inactive = no such curve, though single readings can be large or run the other way
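Infectious HCVcc-Cre (~0.5 moi) was added to cells just after compound, with cells seeded 4 h earlier at 1,000 per well. Luciferase activity after 44 h culture reported infection; substrate was incubated 15 min at room temperature before reading.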
Lassa entry inh – Lassa virus entry inhibition; Lassa virus pseudotype entry inhibition, cell reporter; actives 1.2% (n = 300,000); Potency, µM (series often up to 37.9 µM), usual class: inhibitors; calls by dose curve; tested in HEK293 cells; note: nearly all actives have a fitted effect of over 50% in size
VACV Venus inh – inhibitors of vaccinia virus (Venus reporter); Vaccinia virus Venus reporter expression, fluorescence; Potency, µM (top dose mostly 36.5 µM), hits mostly inhibitors; actives 0.46% (n = 330,000); AID 720580; calls by dose curve; tested in A549 cells; note: nearly all actives have a fitted effect of over 30% in size
Vaccinia mCherry – vaccinia inhibition (mCherry reporter); Vaccinia virus mCherry reporter infection, fluorescence; Potency, µM (highest dose often 36.5 µM), most hits filed as inhibitors; actives 0.63% (n = 310,000); AID 720579; calls by dose curve; tested in A549 cells; note: nearly all actives have a fitted effect of over 35% in size
Marburg entry inh – blocks Marburg virus binding to or entry into cells. Marburg virus pseudotyped entry inhibition, cell reporter. Potency, µM (highest dose often 37.8 µM), usual class: inhibitors. actives 1.8% (n = 300,000); calls by dose curve; tested in HEK293 cells
Numbers stand for hits; n = inactive; u = inconclusive; x = no result shown; [ ] = remark or other dose.

SMILES	FMDV inh	HCV inh	Lassa entry inh	VACV Venus inh	Vaccinia mCherry	Marburg entry inh
Cc1nc2ccc(NC(=O)c3ccc(C)c(S(=O)(=O)N4CCOCC4)c3)cc2s1	u	10µM	x	x	x	x
CCOc1ccc(NC(=S)NC(=O)/C=C/c2ccc(OC)c(OC)c2)c([N+](=O)[O-])c1	n	n	u	n	n	15µM
Cc1ccc(-c2csc3nnc(SCC(=O)NCc4ccc5c(c4)OCO5)n23)cc1	n	6.3µM	n	x	x	n
COc1ccc(N/C=C(\C#N)c2nc3ccccc3n2C)c(OC)c1	n	5µM	n	x	x	n
CC(=O)N1N=C(c2cccc(NS(=O)(=O)c3ccc(C)cc3)c2)CC1c1ccco1 (centres undefined)	n	3.2µM	u	n	n	u
CCOc1ccccc1-c1cc(C(=O)N/N=C/c2ccc3c(c2)OCO3)c2ccccc2n1	n	n	u	n	n	u
O=C(Nc1ccc(N2CCCCC2)cc1)c1ccc([N+](=O)[O-])o1	n	u	u	n	u	u
COc1ccc(CN(C)CC2CCCN(CCc3ccccc3C)C2)cc1O (centres undefined)	n	u	u	n	n	8.9µM
CN(C)c1ncc2nc(-c3ccc(Cl)cc3)c(=O)n(C[C@H]3CCCO3)c2n1	n	x	x	x	x	x
Cc1nn(-c2ccccc2)c(C)c1C(=O)OCC(=O)Nc1ccccc1	n	u	n	n	n	n
O=C(Nc1cccc(Cl)c1Cl)c1snnc1-c1ccccc1	u	n	u	n	x	u
CCNS(=O)(=O)c1ccc(CCC(=O)N2CCN(c3cccc(Cl)c3)CC2)cc1	28µM	u	u	n	n	u
COc1ccc(-c2onc(C)c2C)cc1S(=O)(=O)N1CCc2ccccc21	n	x	n	n	u	x
COc1ccc(-c2nc(C#N)c(N3CCCCCC3)o2)cc1OC	x	10µM	u	n	n	n
COc1ccc(NC(=O)CN(c2cccc(C)c2C)S(=O)(=O)c2ccccc2)cc1OC	n	x	u	n	n	n
COc1cccc(-c2ccnc(-n3ncc(C(=O)NCC4(N5CCCCC5)CCCC4)c3C)n2)c1	n	x	x	n	n	x
Cc1ccc(CN2CCc3nc(N4CCN(c5ncccn5)CC4)ncc3C2)cc1	u	x	u	n	n	x
COc1ccc(C(=O)NCC(c2cccnc2)N2CCc3ccccc3C2)cc1 (centres undefined)	n	x	n	n	n	x
CCN(CC)S(=O)(=O)c1ccc(-c2nnc(SCc3nnc(-c4ccccc4)o3)o2)cc1	x	n	u	0.035µM	u	u
CC(=O)Nc1ccc(NC(=O)C(C)OC(=O)c2c(C)nn(-c3ccccc3)c2Cl)cc1 (centres undefined)	n	n	3.55µM	n	n	n
COc1cc(C(C)=O)ccc1COc1ccc(C(=O)OCC(=O)NC2CCS(=O)(=O)C2)cc1OC (centres undefined)	n	n	n	n	n	n
CC(Nc1oc(-c2ccccc2)nc1C(C)(C)C)c1ccccc1 (centres undefined)	x	x	u	x	x	n
COc1ccccc1CCc1nc2ccccc2n1C1CCN(C(=O)c2cc(C)nn2C)CC1	n	x	x	n	n	x
COc1ccc(C(=O)NCC2Cc3cc(F)cc(-c4cncnc4)c3O2)cc1 (centres undefined)	n	x	x	n	n	x
CCc1ccccc1Nc1nc(N)nc(COC(=O)CCC(=O)c2ccc(F)cc2)n1	n	n	10µM	n	n	u
SMILES	FMDV inh	HCV inh	Lassa entry inh	VACV Venus inh	Vaccinia mCherry	Marburg entry inh
CCN(CC)C(=O)COc1ccc(/C(C)=N/Nc2ncc(Cl)cc2Cl)cc1	n	11.2µM	x	x	x	x
Nc1nc(=S)c2snnc2[nH]1	x	x	x	n	n	x
COc1ccc(Cl)cc1NC(=O)NCCCl	n	u	n	10µM	x	n
CCOC(=O)c1[nH]nc(-c2cc(CC)c(O)cc2O)c1-c1cscn1	8.9µM	u	u	x	x	u
S=c1[nH]nc(-c2cccc(Cl)c2)n1/N=C/c1ccc(-c2ccccc2Br)o1	n	n	x	x	x	x
Cc1cccc2sc(N(CCCN(C)C)C(=O)CCc3ccccc3)nc12	n	10µM	u	u	u	u
CCCCCCn1c(CN2CCCCC2C)nc2c1c(=O)n(C)c(=O)n2C (centres undefined)	x	25µM	n	n	u	u
Cc1cnc(CNC(=O)C2CCC(=O)N(CCc3cccc(F)c3)C2)[nH]1 (centres undefined)	n	n	x	x	x	x
COc1cc(CNC(C)C23CC4CC(CC(C4)C2)C3)ccc1OCC(=O)NC(C)(C)C (centres undefined)	n	u	u	n	u	6.3µM
CCCC(=O)NC(c1ccco1)c1cc(Cl)c2cccnc2c1O (centres undefined)	n	11.2µM	u	u	u	u
